Laboratory results taken from PubChem BioAssay (Tox21).
Records with an inconclusive call do not appear. The source made the active and inactive calls. The call rests on the fitted dose curve.

target: Acetylcholinesterase (Homo sapiens) (UniProt P22303); test: Acetylcholinesterase (AChE) small molecule antagonists: colormetric cell-based qHTS assay (AID 1347395); conditions: SH-SY5Y cells AChE activity, colorimetric (Ellman); series mostly up to 115 µM; activity, negative = inhibition: at the top concentration; further: nearly all actives have a fitted effect of over 30% in size
In short: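 Homogeneous whole-cell format. SH-SY5Y cells seeded overnight, dosed with compound (30 min, 37 C, 5% CO2), then given DTNB/acetylthiocholine cocktail for 90 min at 37 C; colorimetric signal.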
On the % scale 0 is the no-effect control and ±100 the full control effect.

Sequence of Acetylcholinesterase (Homo sapiens) (P22303 whole entry, looked up): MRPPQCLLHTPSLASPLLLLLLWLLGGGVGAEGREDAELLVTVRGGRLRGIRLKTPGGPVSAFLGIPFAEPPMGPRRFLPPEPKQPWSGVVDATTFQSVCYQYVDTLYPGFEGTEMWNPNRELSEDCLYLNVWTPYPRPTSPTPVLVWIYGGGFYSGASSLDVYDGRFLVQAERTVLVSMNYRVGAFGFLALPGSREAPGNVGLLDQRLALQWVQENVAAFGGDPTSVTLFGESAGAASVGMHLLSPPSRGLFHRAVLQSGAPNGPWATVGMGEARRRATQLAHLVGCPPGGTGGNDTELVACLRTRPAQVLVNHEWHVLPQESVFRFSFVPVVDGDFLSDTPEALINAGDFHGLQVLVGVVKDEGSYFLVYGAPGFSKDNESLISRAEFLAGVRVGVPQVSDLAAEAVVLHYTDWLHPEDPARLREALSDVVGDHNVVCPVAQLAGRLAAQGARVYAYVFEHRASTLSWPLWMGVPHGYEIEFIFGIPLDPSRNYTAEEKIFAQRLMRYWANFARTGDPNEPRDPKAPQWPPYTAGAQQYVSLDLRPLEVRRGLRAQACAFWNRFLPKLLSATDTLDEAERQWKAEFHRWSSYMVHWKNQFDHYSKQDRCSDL

| SMILES | activity, negative = inhibition |
| --- | --- |
| Clc1ccnc(Cl)n1 | 0.679% (inactive) |
| CCCC(=O)C(CC)Sc1ccoc1C (stereo not drawn) | -0.0254% (inactive) |
| c1ccc(CNCc2ccccc2)cc1 | -2.06% (inactive) |
| COC(=O)/C=C(/C)N | -0.757% [at 52.9 µM] (inactive) |
| NNC(=O)CCCCC(=O)NN | 1.49% (inactive) |
| C#C[C@]1(OC(C)=O)CC[C@H]2[C@@H]3CCC4=C/C(=N/O)CC[C@@H]4[C@H]3CC[C@@]21CC | 3.79% [at 52.9 µM] (inactive) |
| CC(=O)c1c(C)cc(C(C)(C)C)cc1C | 1.09% (inactive) |
| C/C(=C\C(C)CC(C)CC(C)C)C1CC(=O)OC1=O (stereo not drawn) | 1.3% (inactive) |
| CCCCCCCCCCCCCCCCCO | 0.97% [at 23.6 µM] (inactive) |
| c1ccc(-c2nc[nH]c2-c2ccccc2)cc1 | -3.26% [at 52.9 µM] (inactive) |
| CN(C)CCc1c[nH]c2ccc(CS(=O)(=O)N3CCCC3)cc12 | 4.32% [at 52.9 µM] (inactive) |
| CC(C)c1ccc2c(c1)CC[C@H]1[C@](C)(CN)CCC[C@]21C | 4.59% (inactive) |
| CC1=C(/C=C/C(C)=C/C=C/C(C)=C\C(=O)O)C(C)(C)CCC1 | -9.32% (inactive) |
| C1CCC2(CCCCO2)OC1 | 3.82% (inactive) |
| Cc1occc(=O)c1OC(=O)C(C)C | -1.83% (inactive) |
| CCOC(=O)COC(=O)c1cc(Oc2ccc(C(F)(F)F)cc2Cl)ccc1[N+](=O)[O-] | 5.15% (inactive) |
| CCC(C)(C)C1CCC(=O)CC1 | 2.03% (inactive) |
| CO[Si](CCCS)(OC)OC | 0.678% (inactive) |
| CCCCCCCCCCCCCc1ccccc1 | 3.12% [at 52.9 µM] (inactive) |
| CCO[Si](C)(C)OCC | -8.78% (inactive) |

| SMILES | activity, negative = inhibition |
| --- | --- |
| CN(C)C(C)(C)CO | 7.32% (inactive) |
| COC(=O)c1cc(Cl)cc(Cl)c1 | -1.47% (inactive) |
| CCOC(=O)CC#N | 1.43% (inactive) |
| Cc1ccc(N/N=c2\c(=O)cc/c(=N\Nc3ccc(S(=O)(=O)O)cc3)c2=O)c(C)c1 | 8.58% (inactive) |
| OCCCS | -1.17% (inactive) |
| Cc1ccccc1N1C(=O)c2cc(S(N)(=O)=O)c(Cl)cc2NC1C (stereo not drawn) | -0.712% [at 52.9 µM] (inactive) |
| CC/C=C\CCOC(C)=O | 8.55% (inactive) |
| C=CC(=O)O | -0.864% [at 52.9 µM] (inactive) |
| C=C(C)C(=O)OCCOCC | -0.574% (inactive) |
| CCCc1ccc(OC)cc1 | -0.651% (inactive) |
| CC(=O)OCC(C)OC(C)=O (stereo not drawn) | 0% (inactive) |
| CCC(C)(C)C(=O)O | 0.962% (inactive) |
| CC(=O)c1ccc[nH]1 | 0.575% (inactive) |
| CCC=CC#N | 0.715% (inactive) |
| C[C@]12CC[C@H]3C(=CCc4cc(O)ccc43)[C@@H]1CCC2=O | -3.03% (inactive) |
| Cc1cccn2c(=O)c(-c3nnn[nH]3)cnc12 | -0.311% [at 23.6 µM] (inactive) |
| C/C=C/C(=O)Oc1c(CCCCCC(C)C)cc([N+](=O)[O-])cc1[N+](=O)[O-] | 0.421% (inactive) |
| OC1(c2ccc(Cl)cc2)CCNCC1 | 1.59% [at 52.9 µM] (inactive) |
| NC(=O)Nc1ccc(Cl)c(Cl)c1 | 2.87% (inactive) |

target: Acetylcholinesterase (Homo sapiens) (UniProt P22303); test: Acetylcholinesterase (AChE) small molecule antagonists: enzyme-based qHTS assay (AID 1347397); conditions: Potency: AChE enzyme activity inhibition; outcome: AChE enzyme activity inhibition; series mostly up to 115 µM; activity change, negative = inhibition: at the top concentration; further: nearly all actives have a fitted effect of over 55% in size; further: potency means the concentration at half of the fitted maximal effect
In short: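 Human recombinant acetylcholinesterase; substrate acetylthiocholine; thiocholine quantified with DTNB (colorimetric). Compound preincubation 30 min RT; reaction 10 min RT.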

| SMILES | activity change, negative = inhibition | Potency |
| --- | --- | --- |
| Clc1ccnc(Cl)n1 | -0.284% (inactive) |  |
| CCCC(=O)C(CC)Sc1ccoc1C (stereo not drawn) | -0.411% (inactive) |  |
| c1ccc(CNCc2ccccc2)cc1 | 0.0706% (inactive) |  |
| COC(=O)/C=C(/C)N | 0.139% [at 53 µM] (inactive) |  |
| NNC(=O)CCCCC(=O)NN | -1.97% (inactive) |  |
| C#C[C@]1(OC(C)=O)CC[C@H]2[C@@H]3CCC4=C/C(=N/O)CC[C@@H]4[C@H]3CC[C@@]21CC | 0.139% [at 53 µM] (inactive) |  |
| CC(=O)c1c(C)cc(C(C)(C)C)cc1C | -0.0051% (inactive) |  |
| C/C(=C\C(C)CC(C)CC(C)C)C1CC(=O)OC1=O (stereo not drawn) | 0.409% (inactive) |  |
| CCCCCCCCCCCCCCCCCO | -1.09% [at 23.6 µM] (inactive) |  |
| c1ccc(-c2nc[nH]c2-c2ccccc2)cc1 | 0.671% [at 53 µM] (inactive) |  |
| CN(C)CCc1c[nH]c2ccc(CS(=O)(=O)N3CCCC3)cc12 | -0.26% [at 53 µM] (inactive) |  |
| CC(C)c1ccc2c(c1)CC[C@H]1[C@](C)(CN)CCC[C@]21C | 2.76% (inactive) |  |
| CC1=C(/C=C/C(C)=C/C=C/C(C)=C\C(=O)O)C(C)(C)CCC1 | 0.273% (inactive) |  |
| C1CCC2(CCCCO2)OC1 | 0.235% (inactive) |  |
| Cc1occc(=O)c1OC(=O)C(C)C | -0.282% (inactive) |  |
| CCOC(=O)COC(=O)c1cc(Oc2ccc(C(F)(F)F)cc2Cl)ccc1[N+](=O)[O-] | -0.684% (inactive) |  |
| CCC(C)(C)C1CCC(=O)CC1 | -0.701% (inactive) |  |
| CO[Si](CCCS)(OC)OC | 0.203% (inactive) |  |
| CCCCCCCCCCCCCc1ccccc1 | 1.22% [at 53 µM] (inactive) |  |
| CCO[Si](C)(C)OCC | -5.03% (inactive) |  |

| SMILES | activity change, negative = inhibition | Potency |
| --- | --- | --- |
| CN(C)C(C)(C)CO | 0.63% (inactive) |  |
| COC(=O)c1cc(Cl)cc(Cl)c1 | -0.859% (inactive) |  |
| CCOC(=O)CC#N | 0.393% (inactive) |  |
| Cc1ccc(N/N=c2\c(=O)cc/c(=N\Nc3ccc(S(=O)(=O)O)cc3)c2=O)c(C)c1 | 22.4% (inactive) |  |
| OCCCS | 1.23% (inactive) |  |
| Cc1ccccc1N1C(=O)c2cc(S(N)(=O)=O)c(Cl)cc2NC1C (stereo not drawn) | 0.277% [at 53 µM] (inactive) |  |
| CC/C=C\CCOC(C)=O | 0.226% (inactive) |  |
| C=CC(=O)O | 1.21% [at 53 µM] (inactive) |  |
| C=C(C)C(=O)OCCOCC | 0.0169% (inactive) |  |
| CCCc1ccc(OC)cc1 | 0.395% (inactive) |  |
| CC(=O)OCC(C)OC(C)=O (stereo not drawn) | 0.567% (inactive) |  |
| CCC(C)(C)C(=O)O | -0.136% (inactive) |  |
| CC(=O)c1ccc[nH]1 | 0.778% (inactive) |  |
| CCC=CC#N | -0.557% (inactive) |  |
| C[C@]12CC[C@H]3C(=CCc4cc(O)ccc43)[C@@H]1CCC2=O | -0.799% (inactive) |  |
| Cc1cccn2c(=O)c(-c3nnn[nH]3)cnc12 | -2.02% [at 23.6 µM] (inactive) |  |
| C/C=C/C(=O)Oc1c(CCCCCC(C)C)cc([N+](=O)[O-])cc1[N+](=O)[O-] |  | 71 µM (active) |
| OC1(c2ccc(Cl)cc2)CCNCC1 | 0.945% [at 53 µM] (inactive) |  |
| NC(=O)Nc1ccc(Cl)c(Cl)c1 | 1.06% (inactive) |  |
